# Measurements: the supplement of paper PMC10811239
# Tested on: LEGO organoid PT (PTEN-/-; TP53-/-)
# Test: bioluminescence (viable cell) signal fold change after vs before treatment, normalised to DMSO (ratio); higher = more tumour cell growth / less inhibition
# Settings: 10 µM; treatment time 6 days
# Procedure: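 Luc2-labelled iPSC-derived glioblastoma-like organoids (LEGOs, genotypes PT = PTEN-/-;TP53-/-, PTCC = plus CDKN2A/B-/-, PTN = plus NF1-/-) were treated with 10 uM drug for 6 days (applied every other day) at 37 C. Bioluminescence imaging was done before treatment and 2 days after the last dose. BLI signals were normalised to the DMSO control on the same day and then to the pre-treatment signal (N=3).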
row,SMILES,bioluminescence
1,COC(=O)C1=C(C)NC(C)=C(C(=O)OCCN(C)Cc2ccccc2)C1c1cccc([N+](=O)[O-])c1.Cl (stereo not drawn) [Nicardipine hydrochloride],0.99
2,Cl.OC[C@H]1NC[C@H](O)[C@@H](O)[C@H]1O [Migalastat hydrochloride],0.868
3,CC(C(=O)O)c1ccc(-c2ccccc2)c(F)c1 (stereo not drawn) [Flurbiprofen],1.09
4,Nc1cccc2c1CN(C1CCC(=O)NC1=O)C2=O (stereo not drawn) [Lenalidomide],2.02
5,CN(C)CC(c1ccc(O)cc1)C1(O)CCCCC1.O=C(O)CCC(=O)O (stereo not drawn) [Desvenlafaxine succinate hydrate],1.67
6,CCCN(CCc1cccs1)[C@H]1CCc2c(O)cccc2C1 [Rotigotine],0.925
7,CCN(CC)C(=O)[C@]1(c2ccccc2)C[C@@H]1CN.Cl [Milnacipran hydrochloride],1.54
8,CCCN(CCC)S(=O)(=O)c1ccc(C(=O)O)cc1 [Probenecid],3.62
9,CN(C)CCc1c[nH]c2ccc(CS(=O)(=O)N3CCCC3)cc12.O=C(O)CC(O)C(=O)O [Almotriptan Malate],1.74
10,C[C@@H]1COCCN1c1cc(C2([S@](C)(=N)=O)CC2)nc(-c2ccnc3[nH]ccc23)n1 [Ceralasertib],0.917
11,C[C@@](Cc1ccc(O)c(O)c1)(NN)C(=O)O.O [Carbidopa Hydrate],0.415
12,COC(c1ccccc1)(c1ccccc1)[C@H](Oc1nc(C)cc(C)n1)C(=O)O [Ambrisentan],0.999
13,OC[C@H]1O[C@@H](n2cnc3c2NC=NC[C@H]3O)C[C@@H]1O [Pentostatin],0.674
14,CC(=O)NCCCS(=O)(=O)[O-].CC(=O)NCCCS(=O)(=O)[O-].[Ca+2] [Acamprosate calcium],2.61
15,CNC(=O)c1cc(Oc2ccc(NC(=O)Nc3ccc(Cl)c(C(F)(F)F)c3)cc2)ccn1 [Sorafenib],0.335
16,CC(C)CN(C[C@@H](O)[C@H](Cc1ccccc1)NC(=O)O[C@H]1CCOC1)S(=O)(=O)c1ccc(N)cc1 [Amprenavir],0.802
17,O=c1cc(O)c(Cl)c[nH]1 [Gimeracil],0.79
18,CNC(=O)c1cc(Oc2ccc(NC(=O)Nc3ccc(Cl)c(C(F)(F)F)c3)cc2)ccn1.Cc1ccc(S(=O)(=O)O)cc1 [Sorafenib tosylate],0.401
19,Clc1ccc2c(c1)C(N1CCNCC1)=Nc1ccccc1O2 [Amoxapine],0.902

row,SMILES,bioluminescence
1,Nc1cccc2c1C(=O)N(C1CCC(=O)NC1=O)C2=O (stereo not drawn) [Pomalidomide],1.5
2,Nc1nc(NC2CC2)c2ncn([C@H]3C=C[C@@H](CO)C3)c2n1.Nc1nc(NC2CC2)c2ncn([C@H]3C=C[C@@H](CO)C3)c2n1.O=S(=O)(O)O [Abacavir sulfate],0.703
3,CC(=O)Oc1ccccc1C(=O)O [Aspirin],0.997
4,CO[C@H]1C(=O)[C@]2(C)[C@@H](OC)C[C@H]3OC[C@@]3(OC(C)=O)[C@H]2[C@H](OC(=O)c2ccccc2)[C@]2(O)C[C@H](OC(=O)[C@H](O)[C@@H](NC(=O)OC(C)(C)C)c3ccccc3)C(C)=C1C2(C)C [Cabazitaxel],1.15
5,CC(C)c1c(C(=O)Nc2ccccc2)c(-c2ccccc2)c(-c2ccc(F)cc2)n1CC[C@@H](O)C[C@@H](O)CC(=O)[O-].CC(C)c1c(C(=O)Nc2ccccc2)c(-c2ccccc2)c(-c2ccc(F)cc2)n1CC[C@@H](O)C[C@@H](O)CC(=O)[O-].[Ca+2] [Atorvastatin Calcium],1.09
6,Nc1[nH]c(=O)ncc1F [Fluorocytosine],2.51
7,O=C1CCc2ccc(OCCCCN3CCN(c4cccc(Cl)c4Cl)CC3)cc2N1 [Aripiprazole],0.399
8,COc1ccc(Cl)cc1C(=O)NCCc1ccc(S(=O)(=O)NC(=O)NC2CCCCC2)cc1 [Glyburide],2.23
9,CO/N=C(\C(=O)N[C@@H]1C(=O)N2C(C(=O)[O-])=C(CSc3nc(=O)c([O-])nn3C)CS[C@H]12)c1csc(N)n1.CO/N=C(\C(=O)N[C@@H]1C(=O)N2C(C(=O)[O-])=C(CSc3nc(=O)c([O-])nn3C)CS[C@H]12)c1csc(N)n1.O.O.O.O.O.O.O.[Na+].[Na+].[Na+].[Na+] [Ceftriaxone sodium],0.964
10,CC(C)Cc1ccc(C(C)C(=O)O)cc1 (stereo not drawn) [Ibuprofen],1.56
11,Cc1cccc(C)c1OCC(=O)N[C@@H](Cc1ccccc1)[C@@H](O)C[C@H](Cc1ccccc1)NC(=O)[C@H](C(C)C)N1CCCNC1=O [Lopinavir],1.02
12,C[C@@H]1CCN(C(=O)CC#N)C[C@@H]1N(C)c1ncnc2[nH]ccc12 [Tofacitinib],1.24
13,CN(C/C=C/c1ccccc1)Cc1cccc2ccccc12.Cl [Naftifine hydrochloride],0.607
14,Nc1ncn([C@H]2C[C@H](O)[C@@H](CO)O2)c(=O)n1 [Decitabine],1.2
15,C[C@H]1C[C@@H]2[C@H]([C@@H](O)C[C@@]3(C)[C@H]2CC[C@]3(O)C(=O)CO)[C@@]2(C)C=CC(=O)C=C12 [Methylprednisolone],1.3
16,NC(=O)N1c2ccccc2C=Cc2ccccc21 [Carbamazepine],0.803
17,O=C(CCCCCCC(=O)Nc1ccccc1)NO [Vorinostat],1.13
18,COc1ccccc1OCC(O)COC(N)=O (stereo not drawn) [Methocarbamol],0.829
19,CC(=O)[C@H]1CC[C@H]2[C@@H]3CCC4=CC(=O)CC[C@]4(C)[C@H]3CC[C@]12C [Progesterone],0.82
